In experiment [1] the target is Thyroid hormone receptor beta (Homo sapiens) (UniProt P10828). As to the kind of experiment: qHTS assay for small molecule antagonists of thyroid hormone receptor beta signaling (AID 588547; active means well fitted inhibition curve with a large enough effect in the signal ratio, with a control signal flat, not every such curve was filed as active; the % refers to the signal ratio;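 further: cells stimulated with 0.4 nM T3 agonist during compound exposure; series mostly up to about 77 µM; on the % scale 0 is the no-effect control and ±100 the full control effect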). The note with it: TR-UAS-bla HEK293, beta-lactamase ratio, antagonist mode, 18 h. The method, boiled down:
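TR-UAS-bla GripTite HEK293 cells in 2% charcoal/dextran FBS medium; compounds 0.59 nM to 92 uM with T3 at 0.4nM final, 18 h at 37 C. Beta-lactamase read by CCF4 fluorescence (460/530 nm); Hill fits gave IC50 and efficacy.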

Experiment [2] addresses Voltage-gated inwardly rectifying potassium channel KCNH2 (Homo sapiens) (UniProt Q12809). As to the kind of experiment: qHTS Assay for Small Molecule Inhibitors of the Human hERG Channel Activity (AID 588834).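 Further: top concentration of the series differs between compounds; on the % scale 0 is the no-effect control and ±100 the full control effect; lower thallium flux fluorescence means stronger hERG block; nearly all actives have a fitted effect of over 50% in size.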 The method in brief:
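Thallium-flux (FluxOR) read-out on FDSS: fluorescence read 10 s before and 2 min after stimulation buffer. hERG-BacMam-transduced U2OS cells, compound exposure about 10 min. AC50 by standard Hill equation.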

A short description of experiment [3]: qHTS assay for small molecule agonists of the antioxidant response element (ARE) signaling pathway (AID 651741; active means well fitted activation curve with a large enough effect in the signal ratio; the % refers to the signal ratio; further: potency means the concentration at half of the fitted maximal effect). The method, boiled down: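 HepG2 ARE-bla reporter cells, 2,000/well; 5 h settle at 37 C/5% CO2; compound pin transfer (23 nL, DMSO); 16 h at 37 C; LiveBLAzer B/G FRET substrate, 2 h RT; fluorescence intensity read.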
Experiment [4] in a line: qHTS assay for small molecule activators of the p53 signaling pathway (AID 651743; active means well fitted activation curve with a large enough effect in the signal ratio, not every such curve was filed as active; the % refers to the signal ratio; further: potency means the concentration at half of the fitted maximal effect). Conditions: HCT-116 p53RE-bla, beta-lactamase FRET ratio, 16 h; activation: active compounds read high. The method, boiled down: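 Reporter: beta-lactamase driven by p53 response elements, stably integrated in HCT-116 cells. Cells seeded at 4,000/well, 5 h preincubation, compound (DMSO) 16 h at 37 C; B/G FRET substrate 2 h RT; fluorescence intensity read.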

A short description of experiment [5]: qHTS assay for small molecule activators of the nuclear factor-kappa B (NF-kB) signaling pathway (AID 651749; active means well fitted activation curve with a large enough effect in the signal ratio; the % refers to the signal ratio; further: series mostly up to about 77 µM; % of control where 0% means no effect). The note with it: NF-kB-bla ME-180 cells, beta-lactamase FRET ratio, 16 h; activation: active compounds read high. The method, boiled down: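 NF-kB-bla ME-180 cells, 2,000/well; 23 nL compound or DMSO pinned; 16 hr, 37C/5% CO2; beta-lactamase FRET read-out.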

A short description of experiment [6]: qHTS assay for small molecule disruptors of the mitochondrial membrane potential - 1 hr assay (AID 651754; calls by dose curve; further: potency means the concentration at half of the fitted maximal effect; nearly all actives have a fitted effect of over 35% in size). The method, boiled down:
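Read-out: dye fluorescence at 490 nm ex/535 nm em (monomers) and 540 nm ex/590 nm em (aggregates) in HepG2 cells. Compound exposure 1 hr at 37C, followed by 30 min dye loading.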

Experiment [7] can be described thus: qHTS assay for small molecule disruptors of the mitochondrial membrane potential - 5 hr assay (AID 651755; calls by dose curve; further: potency means the concentration at half of the fitted maximal effect; nearly all actives have a fitted effect of over 40% in size). The method, boiled down:
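Read-out: ratiometric Mito-MPS fluorescence, green monomer (ex 490/em 535) vs red mitochondrial aggregate (ex 540/em 590). HepG2 cells treated 5 hr at 37C before 30 min dye loading.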

In experiment [8] the target is Tumor necrosis factor (Homo sapiens) (UniProt P01375). The experiment is described as follows: qHTS assay to identify small molecules that stimulate Tumor Necrosis Factor-alpha (TNF-alpha) secretion (AID 651757; active means well fitted curve in the direction sought with a large enough effect in the signal ratio; the % refers to the signal ratio; further: 0% is about no effect). The method in brief: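 THP-1 cells, 3000/well; compound 17 hrs, 37 C; add cryptate/XL665 anti-TNF-alpha antibody pair; 3 hr RT; TR-FRET (HTRF) read of secreted TNF-alpha. Quantitative HTS format.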

A short description of experiment [9]: qHTS assay for environmental chemicals that activate the Aryl hydrocarbon Receptor (AhR) signaling pathway (AID 651777). Further: potency means the concentration at half of the fitted maximal effect; nearly all actives have a fitted effect of over 15% in size. Conditions: 1A2-DRE human hepatoma cells, luciferase, 24 h; activation: active compounds read high. The method, boiled down:
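Luminescence (One-Glo, 30 min, room temperature) reports AhR-driven luciferase in stably transfected human hepatoma cells bearing DRE and CYP1A2 promoter. Cells (1,200/well) were treated with compound for 24 hr at 37 C in qHTS format.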

For experiment [10], the target named is Peroxisome proliferator-activated receptor alpha (Homo sapiens) (UniProt Q07869). The experiment is described as follows: qHTS assay for small molecule agonists of the peroxisome proliferator-activated receptor alpha (PPARalpha) signaling pathway (AID 651778). Further: % of control where 0% means no effect. The note with it: PathHunter PPARalpha complementation, chemiluminescence, 6 h; active compounds read high. The method in brief:
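Enzyme-fragment complementation assay in which ligand-bound PPARalpha translocates and forms an active enzyme that generates chemiluminescence. Cells were plated overnight, exposed to compound for 6 hr at 37 C, and then given detection reagent for 60 min at room temperature.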

Experiment [11] concerns the target Nuclear receptor ROR-gamma (Homo sapiens) (UniProt P51449). The experiment is described as follows: qHTS assay for small molecule antagonists of the retinoid-related orphan receptor gamma (ROR-gamma) signaling pathway (AID 651802). Further: potency means the concentration at half of the fitted maximal effect; nearly all actives have a fitted effect of over 60% in size. The method, boiled down:
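Luciferase read-out: ONE-Glo luminescence after 30 min at room temperature, following 16hr doxycycline induction at 37C, 5% CO2 of CHO cells with TET-inducible ROR and RORE-LUC reporter; decreased luminescence = reduced reporter activity.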

Experiment [12] can be described thus: qHTS assay for small molecule agonists of the antioxidant response element (ARE) signaling pathway measured by Nrf2-dependant transcriptional activity (AID 720636; active means well fitted curve in the direction sought with a large enough effect in the repeat runs; an effect the other way counts as inactive or inconclusive; further: % of control where 0% means no effect). The method in brief: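 Nrf2-dependent transcription read as ONE-Glo luciferase signal from ARE-luc HepG2 reporter cells after 16 hr compound treatment at 37 C, 5% CO2, in assay medium with 1% dialyzed FBS.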

Experiment [13] in a line: qHTS assay for small molecule antagonists of the retinoid-related orphan receptor gamma (ROR-gamma) signaling pathway - cell viability counter screen (AID 720652; active means well fitted curve in the direction sought with a large enough effect in the repeat runs; an effect the other way counts as inactive or inconclusive;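 further: CHO reporter cells with doxycycline-induced ROR-gamma expression; series mostly up to about 92 µM; compound exposure lasted 16 hr before ATP read; on the % scale 0 is the no-effect control and ±100 the full control effect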). The method, boiled down:
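CHO RORE-LUC/TET-ROR line, 1,000 cells/well, 37 C 5% CO2 5 hr; cpd or DMSO + doxycycline induction, 16 hr. CellTiter-Glo, 30 min RT, luminescence = ATP content.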

Experiment [14] in a line: qHTS assay for small molecule agonists of the antioxidant response element (ARE) signaling pathway measured by Nrf2-dependant transcriptional activity - cell viability counter screen (AID 720653; active means well fitted curve in the direction sought with a large enough effect in the repeat runs; an effect the other way counts as inactive or inconclusive; further: on the % scale 0 is the no-effect control and ±100 the full control effect). The note with it: ARE-bla HepG2 viability, CellTiter-Glo ATP luminescence, 16 h; max response: active compounds read low. The method in brief: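 ARE-bla HepG2 cells treated with compounds for 16 h at 37C; this counter screen measures viability as intracellular ATP by CellTiter-Glo luminescence after 30 min at room temperature.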

Experiment [15] is described as follows: qHTS assay for cell viability of HEK293 cells (AID 743288). Further: on the % scale 0 is the no-effect control and ±100 the full control effect; nearly all actives have a fitted effect of over 50% in size. Conditions: ATP luminescence (CellTiter-Glo), 18 h; max response: active compounds read low. The method, boiled down:
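ATP luminescence (CellTiter-Glo) reports metabolically competent cell number after parental HEK293 cells, 2,000/well, were treated with DMSO-dissolved compounds for 18 h at 37 C; reagent incubation 30 min, room temperature.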

The nature of experiment [16]: qHTS assay for cell viability of the p53RE-bla HCT-116 cell line (AID 743292). Further: on the % scale 0 is the no-effect control and ±100 the full control effect; nearly all actives have a fitted effect of over 55% in size. The method in brief: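 ATP-based luminescent viability (CellTiter-Glo, 30 min RT) after 16 h compound treatment at 37 C of p53RE-bla HCT-116 cells, seeded at 4,000 cells/well and rested 5 h before dosing.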
The next experiment concerns the target Furin (Homo sapiens) (UniProt P09958). As to the kind of experiment: Furin counterscreen qHTS for Zika virus inhibitors (AID 1347149).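 Further: purified recombinant full-length human furin enzyme at 5 nM; fluorescence gain from furin cutting a BOC-RVRR-AMC peptide substrate over 15 min; top concentration of the series differs between compounds; plate controls were no-inhibitor control for no effect and no-enzyme control for full effect; nearly all actives have a fitted effect of over 70% in size.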 The method in brief:
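Counterscreen measures cleavage of 2 microM BOC-RVRR-AMC, below its ~15 microM Km, by 5 nM full-length human furin at pH 7.0 after a 15-min compound preincubation. Inhibition derives from the 15-min fluorescence increase at 37C.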

Experiment [17] in a line: Confirmatory screen GU Rhodamine qHTS for Zika virus inhibitors qHTS (AID 1347157). Further: potency means the concentration at half of the fitted maximal effect; nearly all actives have a fitted effect of over 70% in size. The method in brief:
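Buffer 10 mM Tris-HCl pH 8.0, 0.01% Tween 20. Unlinked protease 25 nM; compound preincubation 15 min, RT, protected from light. Substrate Rhod110, 1.5 microM; ~15% conversion in 15 min.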

A short description of experiment [18]: ZIKV-mCherry secondary qHTS for Zika virus inhibitors (AID 1347158). Further: potency means the concentration at half of the fitted maximal effect. The note with it: Vero cells, ZIKV-mCherry infection imaging, 48-72 h. The method in brief: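 Read-out is percent infection: mCherry-positive Vero cells (nuclear-proximal intensity >450 RFU, 3 SD above negative controls) counted by high-content imaging of Hoechst-stained, PFA-fixed wells after 48-72 h with ZIKV-mCherry at MOI 1 and compound.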

Experiment [19] is described as follows: Confirmatory screen NINDS Rhodamine qHTS for Zika virus inhibitors (AID 1347161). Further: potency means the concentration at half of the fitted maximal effect; nearly all actives have a fitted effect of over 60% in size. The method in brief: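 Each compound, titrated, sat 15 min with 25 nM linked protease before 1.5 microM Rhodamine110 substrate went in. Fluorescence gain over the next 15 min, in pH 8.0 Tris with Tween 20, gave Hill-fitted curves.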
Experiment [20] concerns Zika virus NS2B-NS3 protease (linked). As to the kind of experiment: 384 well plate NINDS AMC confirmatory qHTS for Zika virus inhibitors (AID 1347163). Further: potency means the concentration at half of the fitted maximal effect; nearly all actives have a fitted effect of over 50% in size. The note with it: Recombinant NS2B-NS3 protease, Ac-VKTGKR-AMC fluorescence. The method in brief:
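Enzyme (5, 30 or 60 nM final) first met test compounds for ~15 min. The AMC-tagged peptide Ac-VKTGKR-AMC followed at 30 microM. Fluorescence was then recorded at 25 min and scaled against no-enzyme and no-inhibitor wells.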

For experiment [21], the system named is Zika virus NS2B-NS3 protease (linked construct). The experiment is described as follows: 384 well plate NINDS Rhodamine confirmatory qHTS for Zika virus inhibitors (AID 1347164).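 Further: fluorescence from protease cleavage of Ac-LKRR-rhodamine 110 substrate; potency means the concentration at half of the fitted maximal effect; nearly all actives have a fitted effect of over 65% in size.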 The method in brief:
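Fluorescence read at ex 485 nm/em 538 nm, 25 min after adding 10 microM Ac-LKRR-Rd substrate at room temperature in the dark; signal normalized to no-enzyme and no-inhibitor controls. Enzyme final 5, 30 or 60 nM; compounds, ~15 min preincubation.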

Experiment [22] concerns the target Nuclear receptor subfamily 1 group I member 2 (Rattus norvegicus) (UniProt Q9R1A7). As to the kind of experiment: qHTS assay for small molecule activators of the rat pregnane X receptor (rPXR) signaling pathway (AID 651751; call rule not given here; further: 0% is about no effect). Conditions: rPXR reporter cells, luciferase (One-Glo), 24 h.

Where “and” joins values, the source holds several entries; their conditions need not be identical. Identical values can stand only once. Unmarked numbers belong to inactive results. Results filed as inconclusive are left out. Calls of active or inactive are those of the source. Unless noted, the call rests on the fitted dose curve; in most records, active means well fitted curve in the direction sought with a large enough effect; inconclusive means small, poorly fitted or top-dose-only effect, or another doubt; inactive means no such curve, though single readings can be large; an effect the other way counts as inactive or inconclusive.

Peroxisome proliferator-activated receptor alpha (Homo sapiens), sequence (Q07869 whole entry, looked up, the tested form may be a part): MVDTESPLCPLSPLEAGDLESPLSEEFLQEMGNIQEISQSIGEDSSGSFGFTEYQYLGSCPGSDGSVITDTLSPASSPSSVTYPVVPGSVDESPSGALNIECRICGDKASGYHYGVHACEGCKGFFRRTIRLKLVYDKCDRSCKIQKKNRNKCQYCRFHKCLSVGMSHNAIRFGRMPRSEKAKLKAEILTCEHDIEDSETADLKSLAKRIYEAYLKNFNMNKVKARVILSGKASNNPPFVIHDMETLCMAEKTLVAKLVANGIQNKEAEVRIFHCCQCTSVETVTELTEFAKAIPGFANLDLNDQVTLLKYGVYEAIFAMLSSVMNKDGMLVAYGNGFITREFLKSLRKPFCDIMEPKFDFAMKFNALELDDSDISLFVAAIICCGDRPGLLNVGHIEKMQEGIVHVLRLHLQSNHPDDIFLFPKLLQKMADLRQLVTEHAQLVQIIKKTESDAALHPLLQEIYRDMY
Nuclear receptor subfamily 1 group I member 2 (Rattus norvegicus), sequence (Q9R1A7 whole entry, looked up): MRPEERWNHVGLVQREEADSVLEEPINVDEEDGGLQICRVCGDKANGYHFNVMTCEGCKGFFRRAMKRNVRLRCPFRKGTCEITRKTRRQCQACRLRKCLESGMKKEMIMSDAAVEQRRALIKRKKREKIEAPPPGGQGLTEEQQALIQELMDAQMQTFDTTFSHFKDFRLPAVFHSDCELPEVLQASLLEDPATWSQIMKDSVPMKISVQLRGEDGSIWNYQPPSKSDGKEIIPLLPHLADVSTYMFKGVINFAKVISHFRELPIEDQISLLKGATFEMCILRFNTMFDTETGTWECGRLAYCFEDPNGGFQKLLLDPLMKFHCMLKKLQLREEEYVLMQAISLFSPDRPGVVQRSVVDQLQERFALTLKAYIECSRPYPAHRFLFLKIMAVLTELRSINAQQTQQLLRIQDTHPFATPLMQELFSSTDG
Furin (Homo sapiens), sequence (P09958 whole entry, looked up): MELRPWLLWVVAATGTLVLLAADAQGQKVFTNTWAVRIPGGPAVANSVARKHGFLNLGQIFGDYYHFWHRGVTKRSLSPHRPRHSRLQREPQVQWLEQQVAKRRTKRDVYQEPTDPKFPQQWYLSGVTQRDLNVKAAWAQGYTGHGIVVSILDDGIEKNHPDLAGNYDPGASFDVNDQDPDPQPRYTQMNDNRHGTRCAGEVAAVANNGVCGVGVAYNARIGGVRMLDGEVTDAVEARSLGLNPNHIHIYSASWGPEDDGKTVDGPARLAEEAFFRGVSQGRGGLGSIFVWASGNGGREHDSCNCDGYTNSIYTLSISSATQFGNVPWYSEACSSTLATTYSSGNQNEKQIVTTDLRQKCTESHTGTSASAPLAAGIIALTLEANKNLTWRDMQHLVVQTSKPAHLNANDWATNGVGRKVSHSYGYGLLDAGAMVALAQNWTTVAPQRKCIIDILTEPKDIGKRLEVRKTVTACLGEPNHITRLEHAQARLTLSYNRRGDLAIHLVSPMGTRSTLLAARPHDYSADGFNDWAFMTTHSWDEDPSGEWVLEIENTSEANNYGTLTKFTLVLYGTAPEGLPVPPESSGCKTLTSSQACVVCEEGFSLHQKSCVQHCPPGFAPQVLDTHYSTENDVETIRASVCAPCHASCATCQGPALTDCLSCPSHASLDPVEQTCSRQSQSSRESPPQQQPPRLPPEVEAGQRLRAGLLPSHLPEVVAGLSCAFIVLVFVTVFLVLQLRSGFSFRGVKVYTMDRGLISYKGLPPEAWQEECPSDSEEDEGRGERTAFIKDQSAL
Tumor necrosis factor (Homo sapiens), sequence (P01375 whole entry, looked up): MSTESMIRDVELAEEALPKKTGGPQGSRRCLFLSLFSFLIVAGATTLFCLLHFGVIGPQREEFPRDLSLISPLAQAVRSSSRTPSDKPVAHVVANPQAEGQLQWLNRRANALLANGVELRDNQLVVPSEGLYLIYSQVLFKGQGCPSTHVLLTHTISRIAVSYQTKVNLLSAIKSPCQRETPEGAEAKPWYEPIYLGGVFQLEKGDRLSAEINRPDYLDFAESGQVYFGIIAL
Thyroid hormone receptor beta (Homo sapiens), sequence (P10828 whole entry, looked up): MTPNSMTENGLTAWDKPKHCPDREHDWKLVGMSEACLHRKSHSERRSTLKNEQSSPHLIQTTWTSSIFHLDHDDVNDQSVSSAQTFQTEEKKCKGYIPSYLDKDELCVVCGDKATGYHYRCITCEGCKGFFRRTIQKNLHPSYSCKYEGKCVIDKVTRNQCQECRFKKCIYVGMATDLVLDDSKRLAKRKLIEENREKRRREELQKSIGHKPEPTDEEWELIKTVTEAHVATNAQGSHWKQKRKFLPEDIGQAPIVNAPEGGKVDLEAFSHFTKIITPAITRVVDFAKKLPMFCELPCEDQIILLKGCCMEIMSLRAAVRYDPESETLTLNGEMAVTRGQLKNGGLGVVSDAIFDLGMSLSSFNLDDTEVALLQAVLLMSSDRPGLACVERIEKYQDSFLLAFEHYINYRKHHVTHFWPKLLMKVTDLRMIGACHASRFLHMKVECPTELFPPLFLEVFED
Nuclear receptor ROR-gamma (Homo sapiens), sequence (P51449 whole entry, looked up): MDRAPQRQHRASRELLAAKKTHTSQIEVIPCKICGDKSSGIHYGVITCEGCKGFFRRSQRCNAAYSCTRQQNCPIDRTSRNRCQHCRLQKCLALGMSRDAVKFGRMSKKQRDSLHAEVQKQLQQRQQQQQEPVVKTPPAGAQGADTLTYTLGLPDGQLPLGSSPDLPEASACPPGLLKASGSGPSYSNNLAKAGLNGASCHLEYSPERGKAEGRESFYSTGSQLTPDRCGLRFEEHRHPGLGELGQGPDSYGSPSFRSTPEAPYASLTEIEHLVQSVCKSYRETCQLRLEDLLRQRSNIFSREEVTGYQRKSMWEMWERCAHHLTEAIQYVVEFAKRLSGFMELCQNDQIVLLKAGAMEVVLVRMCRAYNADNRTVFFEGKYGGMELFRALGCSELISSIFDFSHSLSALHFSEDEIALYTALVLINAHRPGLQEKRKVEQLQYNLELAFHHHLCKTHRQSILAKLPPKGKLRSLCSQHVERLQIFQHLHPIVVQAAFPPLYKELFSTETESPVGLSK
Voltage-gated inwardly rectifying potassium channel KCNH2 (Homo sapiens), sequence (Q12809 whole entry, looked up): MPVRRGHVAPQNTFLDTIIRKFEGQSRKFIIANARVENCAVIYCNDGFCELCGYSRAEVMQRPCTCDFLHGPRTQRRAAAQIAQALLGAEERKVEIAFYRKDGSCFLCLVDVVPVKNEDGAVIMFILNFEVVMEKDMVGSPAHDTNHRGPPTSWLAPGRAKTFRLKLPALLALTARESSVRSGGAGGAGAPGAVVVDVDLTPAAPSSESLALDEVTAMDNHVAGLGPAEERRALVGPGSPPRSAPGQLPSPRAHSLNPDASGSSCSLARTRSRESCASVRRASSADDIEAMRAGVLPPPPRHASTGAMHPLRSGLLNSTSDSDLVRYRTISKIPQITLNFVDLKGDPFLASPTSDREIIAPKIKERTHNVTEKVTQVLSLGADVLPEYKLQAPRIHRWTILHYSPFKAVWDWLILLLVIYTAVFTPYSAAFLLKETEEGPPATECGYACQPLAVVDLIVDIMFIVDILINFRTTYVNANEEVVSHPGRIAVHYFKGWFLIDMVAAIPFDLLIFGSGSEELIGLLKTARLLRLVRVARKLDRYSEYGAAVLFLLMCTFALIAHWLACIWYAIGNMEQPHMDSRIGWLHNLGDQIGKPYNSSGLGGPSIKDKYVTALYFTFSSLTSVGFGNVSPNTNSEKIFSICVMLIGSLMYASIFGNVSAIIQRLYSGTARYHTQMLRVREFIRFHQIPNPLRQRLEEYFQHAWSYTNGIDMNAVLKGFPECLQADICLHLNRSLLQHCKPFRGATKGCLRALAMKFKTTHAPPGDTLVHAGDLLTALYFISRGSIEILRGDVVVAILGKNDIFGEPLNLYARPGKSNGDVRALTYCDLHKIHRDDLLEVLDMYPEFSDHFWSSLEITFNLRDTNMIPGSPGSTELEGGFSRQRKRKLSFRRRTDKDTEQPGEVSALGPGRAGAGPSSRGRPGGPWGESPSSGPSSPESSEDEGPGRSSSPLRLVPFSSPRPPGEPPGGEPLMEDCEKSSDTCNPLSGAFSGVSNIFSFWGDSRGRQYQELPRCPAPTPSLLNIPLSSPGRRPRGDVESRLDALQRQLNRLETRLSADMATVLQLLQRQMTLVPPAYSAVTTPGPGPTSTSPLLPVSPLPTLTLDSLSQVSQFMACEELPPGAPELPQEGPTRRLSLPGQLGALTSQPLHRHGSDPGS

With `Oc1c(Cl)c(Cl)c(Cl)c(Cl)c1Cl`, the activity change % (negative = inhibition) in [1] is -4.36%. In addition, the Potency result (in experiment [2]; in [12]; with Furin (Homo sapiens)) was “inactive” each time. The Potency in [3] was 26.6 µM (active) and 24.3 µM (active); in experiment [4] it was 22.4 µM (active) and 39.8 µM (active); in [6], 42.2 µM (active); in experiment [7], 42.2 µM (active); in experiment [9] it was 44.7 µM (active) and 39.8 µM (active); in experiment [11] it was 16.8 µM (active). Further, the Potency in experiment [17] is 7.08 µM (active); in experiment [18], 11.2 µM (active); in experiment [19] it was 4.47 µM (active); in experiment [20], 355 µM (active); in experiment [21], 70.8 µM (active). The activation in experiment [5] is -1.59%. Also, the outcome in experiment [8], in experiment [13] and in experiment [16] was inactive. For the same molecule, the max response was 18.2% and 10.1% in experiment [10]; -14.8% and -25.3% in [14]; -15.6% and -10.7% in [15]; -11.9% and -10.8% in experiment [22].

Values taken from PubChem BioAssay (NCATS).
